Screening results from PubChem.
GPT2 inhibitor = Primary qHTS assay for inhibitors of Glutamate pyruvate transaminase 2 (GPT2) | Alanine aminotransferase 2 (Homo sapiens), Q8TD30 | Recombinant GPT2, coupled pyruvate oxidase/HRP Amplex Red fluorescence | Potency, µM (series often up to 57.7 µM), without a hit: at the top dose activity change, negative = inhibition, most hits filed as inhibitors | 0.25% of 100,000 active | AID 1671188, 2021; further: on the % scale 0 is the no-effect control and ±100 the full control effect; nearly all actives have a fitted effect of over 60% in size
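GPT2 10ng/uL, a-KG 250uM, L-Ala 2mM, HEPES pH7.5 + 0.0001% Tween; 30 min RT. Then Amplex mix (PO/HRP/ThPP), 30 min RT dark, fluorescence. AOA 50uM used as positive control.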
hNpr1 antagonist = Natriuretic polypeptide receptor (hNpr1) antagonism - Primary qHTS; 1.6% of 76,000 active; HEK293 hNpr1 GloSensor cGMP, ANP-stimulated luminescence; Atrial natriuretic peptide receptor 1 (Homo sapiens), P16066; Potency, µM (doses to about 46.3 µM), for the others: top-dose activity change, negative = inhibition, actives largely listed as inhibitors; AID 1347048, 2019; calls by dose curve; further: on the % scale 0 is the no-effect control and ±100 the full control effect; nearly all actives have a fitted effect of over 60% in size
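Compound pre-incubated 30 min at room temperature on GloSensor-loaded HEK293 cells stably carrying hNpr1 and the pGS-40F cGMP biosensor. Stimulation uses hNppA at 0.1 nM final; luminescence is taken at baseline and 20 min post-agonist.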
3T3 cytotox = Cytotoxic Profiling in NIH 3T3 Cell Line of Diverse Libraries Using Quantitative High-Throughput Screening | Potency, µM (doses to about 96.7 µM), inactives show at the top dose activity change, negative = cytotoxicity, actives largely listed as inhibitors | AID 1345082, 2018 | 4.3% of 94,000 active | NIH 3T3 viability, CellTiter-Glo ATP luminescence, 48-72 h; further: on the % scale 0 is the no-effect control and ±100 the full control effect; nearly all actives have a fitted effect of over 55% in size
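Cells were seeded at 400 per well, treated with pin-transferred compound, and kept 48 or 72 hr at 37 °C before CellTiter-Glo addition and luminescence imaging of cellular ATP.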
FLuc inh-1 = Firefly luciferase inhibition profiling of diverse chemical library using quantitative high-throughput screening | Luciferin 4-monooxygenase (Photinus pyralis), P08659 | purified P. pyralis luciferase, luminescence, biochemical | Potency, µM (highest dose often 115 µM), usual class: inhibitors | 2.5% of 76,000 active; further: on the % scale 0 is the no-effect control and ±100 the full control effect; nearly all actives have a fitted effect of over 65% in size
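Inhibitors were tested against purified firefly luciferase in a biochemical, low-substrate format (both substrates at 10uM) and luminescence measured with a CCD imager.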
HEK293 tox = Cytotoxic Profiling in HEK 293 Cell Line of Diverse Libraries Using Quantitative High-Throughput Screening; 6.6% of 94,000 active; Potency, µM (top dose mostly 115 µM), for inactives: at the highest dose activity change, negative = cytotoxicity, actives largely listed as inhibitors; HEK 293 viability, ATP luminescence (CellTiter-Glo), 48-72 h; further: on the % scale 0 is the no-effect control and ±100 the full control effect; nearly all actives have a fitted effect of over 60% in size
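250 HEK 293 cells/well; compound by pintool; incubated 48 or 72 hr at 37 degree Celsius; CellTiter-Glo added, 10 min RT, luminescence imaged.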
FLuc SDR -ATP = Firefly luciferase (FLuc-C-HiBiT) SDR gain of signal screen - without ATP; shares compounds with FLuc inh-1; Purified FLuc-C-HiBiT, Nano-Glo HiBiT luminescence, no ATP; Potency, µM (series often up to 32.7 µM), for the others: at the highest dose activation (signal gain), most hits filed as activators; 7.8% of 1,300 active; further: nearly all actives have a fitted effect of over 55% in size
FLuc SDR ATP = Firefly luciferase (FLuc-C-HiBiT) SDR gain of signal screen - plus ATP | AID 1963319, 2024 | shares compounds with FLuc inh-1 | 8.7% of 1,300 active | Potency, µM (highest dose often 32.7 µM), without a hit: at the highest dose activation (gain of signal), most hits filed as activators | purified FLuc-C-HiBiT + ATP, HiBiT complementation luminescence;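 further: signal reports ligand binding via conformational change of the enzyme rather than luciferase catalysis; % of control where 0% means no effect; nearly all actives have a fitted effect of over 55% in size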
FLuc inh-2 = Firefly luciferase (FLuc-C-HiBiT) enzymatic inhibition screen - Functional assay | 42% of 1,300 active | purified FLuc-C-HiBiT enzyme, luciferin luminescence | shares compounds with FLuc inh-1 | AID 1963320, 2024 | Potency, µM (highest dose often 32.7 µM), without a hit: top-dose activity change, negative = inhibition, hits mostly inhibitors; further: on the % scale 0 is the no-effect control and ±100 the full control effect; nearly all actives have a fitted effect of over 70% in size
NPR1 antag cnf = Natriuretic polypeptide receptor (hNpr1) antagonism - Confirmation. HEK293 hNpr1 cGMP GloSensor luminescence, ANP-stimulated. 76% of 1,400 active. Potency, µM (highest dose often 57.6 µM), for inactives: at the highest dose activity change, negative = inhibition, actives largely listed as inhibitors. shares compounds with hNpr1 antagonist. AID 1347044, 2019; calls by dose curve; further: nearly all actives have a fitted effect of over 70% in size
NPR2 antag = Natriuretic polypeptide receptor (hNpr2) antagonism - Subtype selectivity assay; shares compounds with hNpr1 antagonist; HEK293 hNpr2 GloSensor cGMP luminescence, CNP-stimulated; Potency, µM (doses to about 57.6 µM), for the others: at the top dose activity change, negative = inhibition, usual class: inhibitors; 67% of 1,400 active; calls by dose curve; further: nearly all actives have a fitted effect of over 70% in size
Target sequence (P20594 whole entry, looked up): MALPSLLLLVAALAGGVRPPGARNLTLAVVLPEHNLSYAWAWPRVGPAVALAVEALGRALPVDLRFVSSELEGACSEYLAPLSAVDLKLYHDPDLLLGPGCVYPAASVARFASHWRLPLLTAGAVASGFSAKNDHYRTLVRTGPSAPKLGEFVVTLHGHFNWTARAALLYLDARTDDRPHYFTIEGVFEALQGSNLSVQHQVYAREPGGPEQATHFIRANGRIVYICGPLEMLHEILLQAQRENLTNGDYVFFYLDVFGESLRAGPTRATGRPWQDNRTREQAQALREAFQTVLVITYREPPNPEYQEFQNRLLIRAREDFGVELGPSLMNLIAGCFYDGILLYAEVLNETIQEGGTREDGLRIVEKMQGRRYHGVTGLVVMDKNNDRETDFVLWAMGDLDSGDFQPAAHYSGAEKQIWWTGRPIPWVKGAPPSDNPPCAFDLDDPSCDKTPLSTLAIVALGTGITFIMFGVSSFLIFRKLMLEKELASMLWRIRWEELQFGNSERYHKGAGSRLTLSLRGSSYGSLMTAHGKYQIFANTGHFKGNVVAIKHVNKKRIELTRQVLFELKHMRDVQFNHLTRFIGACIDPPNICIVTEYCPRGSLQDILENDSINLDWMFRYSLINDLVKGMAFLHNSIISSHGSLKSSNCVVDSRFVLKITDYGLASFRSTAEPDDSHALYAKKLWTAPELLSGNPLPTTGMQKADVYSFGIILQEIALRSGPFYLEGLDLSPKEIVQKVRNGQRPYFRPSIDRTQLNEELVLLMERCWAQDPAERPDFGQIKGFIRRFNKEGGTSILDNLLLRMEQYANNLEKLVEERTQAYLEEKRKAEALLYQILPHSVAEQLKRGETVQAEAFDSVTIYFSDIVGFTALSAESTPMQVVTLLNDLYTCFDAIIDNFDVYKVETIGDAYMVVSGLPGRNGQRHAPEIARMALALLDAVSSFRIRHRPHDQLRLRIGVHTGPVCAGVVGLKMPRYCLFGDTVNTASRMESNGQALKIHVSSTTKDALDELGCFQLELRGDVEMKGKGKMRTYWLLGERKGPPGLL
FLuc inh counter = Natriuretic polypeptide receptor (hNpr1) antagonism - Confirmation firefly luciferase (FLuc) inhibition counterscreen | purified FLuc enzyme, luminescence, Km substrate | 0.7% of 1,400 active | Potency, µM (doses to about 57.6 µM), without a hit: top-dose activity change, negative = inhibition, actives largely listed as inhibitors | shares compounds with hNpr1 antagonist | AID 1347047, 2019; further: 0% is about no effect
GloSensor ctrl = Natriuretic polypeptide receptor (hNpr1) antagonism - Counterscreen GloSensor control cell line; shares compounds with hNpr1 antagonist; HEK293 GloSensor cGMP, SNP-stimulated, luminescence; Potency, µM (titrated, usually from 57.6 µM), for the others: top-dose activity change, negative = inhibition, actives largely listed as inhibitors; 69% of 1,400 active; AID 1347051, 2019; calls by dose curve; further: on the % scale 0 is the no-effect control and ±100 the full control effect; nearly all actives have a fitted effect of over 70% in size
Active calls of the source: *; i = inactive; u = inconclusive; x = no result given; [ ] = remark or other dose. The list is not random: actives were taken first. Their share in the collection is about 10%. Unless noted, the call rests on the fitted dose curve; in most records, active means well fitted curve in the direction sought with a large enough effect; inconclusive means small, poorly fitted or top-dose-only effect, or another doubt; inactive means no such curve, though single readings can be large; an effect the other way counts as inactive or inconclusive. Potency means the concentration at half of the fitted maximal effect.

SMILES	GPT2 inhibitor	hNpr1 antagonist	3T3 cytotox	FLuc inh-1	HEK293 tox	NPR1 antag cnf	NPR2 antag	FLuc inh counter	GloSensor ctrl	others
COC1C(=O)N(CC2CC2)C12CCNCC2 (centres undefined)	-9%	-9%	0%	i	3%	x	x	x	x
COc1ccc(NC(=O)N2[C@H]3CC[C@@H]2c2cncnc2C3)c(C)c1	5%	-3%	-5%	i	-10%	x	x	x	x
CCCS(=O)(=O)N1[C@H]2CC[C@@H]1c1cnc(-c3ccc(F)cc3)nc1C2	-11%	18µM*	u	i	u	17µM*	19µM*	-4%	14µM*
COC1CC(O[C@H]2CC[C@]3(C=O)C4CC[C@]5(C)[C@@H](C6=CC(=O)OC6)CC[C@]5(O)[C@@H]4CC[C@]3(O)C2)OC(C)C1O[C@@H]1O[C@H](CO)[C@@H](O)[C@H](O)[C@H]1O (some centres undefined)	i	x	x	x	x	x	x	x	x
CCC(CC)c1cc([C@H]2CN3CC[C@H]2C[C@@H]3CNC(=O)COc2ccccc2)nc(-c2ccncc2)n1	-8%	11µM*	22µM*	i	28µM*	17µM*	17µM*	-2%	-9%
CCN1CCN(C(=O)Cc2ccc(Nc3ncc(F)c(Nc4ccc(C(=O)Nc5ccccc5Cl)cc4)n3)cc2)CC1	i	x	x	x	x	x	x	x	x
O=C(Nc1ccc2n(c1=O)C[C@H]1C[C@@H]2CN(C(=O)Nc2ccccc2)C1)c1ccncc1	-25%[88.5 µM]	3%[70.6 µM]	u	i	0%[172 µM]	x	x	x	x
COc1ccccc1C(=O)N1[C@H]2CC[C@@H]1c1cnc(-c3ccc(F)cc3)nc1C2	-4%	8.9µM*	u	i	u	17µM*	15µM*	0%	12µM*
C[C@]12CC[C@H]3[C@@H](CCC4=C/C(=N/OCC(=O)O)CC[C@@]43C)[C@@H]1CC[C@@H]2O	4%	x	x	x	x	x	x	x	x
COc1ccc(CNC(=O)N2[C@H]3CC[C@@H]2c2cnc(-c4ccccc4)nc2C3)cc1	-17%	13µM*	-43%	i	u	19µM*	19µM*	2%	14µM*
CN1CCN(C(=O)COc2ccc(-c3nc4ccccc4s3)cc2)CC1	x	x	x	x	x	x	x	x	x	FLuc SDR -ATP=1.6µM*;FLuc SDR ATP=u;FLuc inh-2=0.5µM*
CC[C@H]1CN2CC[C@H]1C[C@@H]2CNS(=O)(=O)c1ccc(OC)cc1	-4%[88.5 µM]	2%[70.6 µM]	-5%[174 µM]	i	-1%[172 µM]	x	x	x	x
CC[C@H]1CN2CC[C@H]1C[C@@H]2CN(Cc1cccs1)Cc1cccs1	-4%[88.5 µM]	u	45µM*	i	45µM*	u	u	3%[86.2 µM]	4%[86.2 µM]
CCCN(CCC)[C@@H]1CCc2ccc3[nH]c(C#N)cc3c2C1	4%	x	x	x	x	x	x	x	x
CC(C)NC(=O)NC[C@H]1C[C@@H]2CCN1C[C@@H]2c1cc(-c2cccs2)nn1C	-4%[88.5 µM]	1%[70.6 µM]	-27%[174 µM]	i	-15%[172 µM]	x	x	x	x
O=C(CC1CCCC1)N1[C@H]2CC[C@@H]1c1cnc(-c3ccc(F)cc3)nc1C2	3%	4µM*	-24%	i	u	4.3µM*	6.1µM*	-1%	4.3µM*
CCn1nccc1C(=O)N1[C@H]2CC[C@@H]1c1cnc(-c3ccccc3)nc1C2	4%	13µM*	-39%	i	u	17µM*	22µM*	2%	15µM*
Cc1cccc(NC(=O)N[C@H]2CN(C)c3ccccc3C(c3ccccc3)=N2)c1	i	x	x	x	x	x	x	x	x
Cc1nc(-c2ccc(C(F)(F)F)cc2)cc([C@H]2CN3CC[C@H]2C[C@@H]3CNC(=O)N2CCOCC2)n1	-12%	2%	u	i	u	x	x	x	x
COc1ccc(-n2cc(C3=CCN(CCN4CCOCC4)CC3)cn2)cc1	-9%	u	u	4.5µM*	u	x	x	x	x	FLuc SDR -ATP=u;FLuc SDR ATP=u;FLuc inh-2=9.9µM*
CN1CCNc2cc(Nc3ccc(F)c(Cl)c3)ncc2C1	-1%[88.5 µM]	u	50µM*	0.79µM*	u	x	x	x	x	FLuc SDR -ATP=20%[49.3 µM];FLuc SDR ATP=16%[49.3 µM];FLuc inh-2=13µM*
COc1cc2c(cc1-c1ccc(CO)cc1)NC(=O)C21CCN(C)CC1	x	x	x	x	x	x	x	x	x	FLuc SDR -ATP=15%[49.3 µM];FLuc SDR ATP=10%[49.3 µM];FLuc inh-2=u
COC(=O)N1CCN(C(=O)Cc2ccc(Cl)c(Cl)c2)[C@@H](CN2CCCC2)C1	4%	x	x	x	x	x	x	x	x
CC(C)CN1CCNc2cc(-c3ccccc3)ncc2C1	0%[88.5 µM]	-22%[70.6 µM]	u	4µM*	u	x	x	x	x	FLuc SDR -ATP=18%[65.7 µM];FLuc SDR ATP=13%[65.7 µM];FLuc inh-2=u
C=C(C)C(=O)O[C@H]1[C@@H]2[C@H](C)C(=O)O[C@@H]2C[C@@H](C)[C@@H]2C=CC(=O)[C@]21C	4%[27.3 µM]	x	x	x	x	x	x	x	x
